From PubChem BioAssay (NCI)
The panel holds about 79,000 compounds, 15% with a hit somewhere; the sample as a whole holds those more often. The source made the active and inactive calls. No stated cut-off is given here; in the data, active means growth inhibition above about 70%; inactive means the rest.

Tests used:
[1] = NCI Yeast Anticancer Drug Screen. Data for the rad52 strain (AID 147);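 further: 0% = growth of vehicle-treated control cultures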; details: S. cerevisiae rad52 mutant growth inhibition, active compounds read high
Summary of the method: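 DNA repair-defective yeast; compound exposure; growth scored against vehicle controls.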

[2] = NCI Yeast Anticancer Drug Screen. Data for the wt1 strain (AID 149);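 further: 0% = growth of vehicle-treated wt1 cultures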; details: S. cerevisiae wt1 strain (SPY 50644) growth inhibition, active compounds read high
Summary of the method: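 The wt1 strain was treated with compounds, and growth was compared with vehicle-treated cultures to give inhibition.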

[3] = NCI Yeast Anticancer Drug Screen. Data for the rad50EPP+ strain (AID 151);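 further: 0% = growth of vehicle-treated control cultures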; details: S. cerevisiae rad50 mutant strain, active compounds read high
Summary of the method: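 rad50EPP+ yeast treated with test compounds. Readout: growth vs vehicle control.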

[4] = NCI Yeast Anticancer Drug Screen. Data for the mgt1 strain (AID 153); details: S. cerevisiae mgt1 mutant growth inhibition, active compounds read high
Summary of the method: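 Growth inhibition relative to vehicle controls was scored for the mgt1 yeast strain after compound exposure.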

[5] = NCI Yeast Anticancer Drug Screen. Data for the rad50 strain (AID 155);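 further: 0% = growth of vehicle-only cultures of the same strain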; details: S. cerevisiae rad50 strain growth inhibition, active compounds read high
Summary of the method: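 Cells are treated with compound, grown, and their growth is then scored against vehicle-only cultures of the same repair-deficient yeast strain.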

[6] = NCI Yeast Anticancer Drug Screen. Data for the mec2-1 strain (AID 157); details: S. cerevisiae mec2-1 strain, active compounds read high
Summary of the method: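 Growth inhibition is read against vehicle-treated controls after compound exposure of the mec2-1 yeast strain, which is defective in DNA damage repair or cell cycle control.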

[7] = NCI Yeast Anticancer Drug Screen. Data for the sgs1 mgt1 strain (AID 161);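 further: 0% = growth of cultures given vehicle only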; details: S. cerevisiae sgs1 mgt1 strain, active compounds read high
Summary of the method: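 Compounds are added to genetically altered yeast, and growth is compared with cultures given vehicle alone to give percent inhibition.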

[8] = NCI Yeast Anticancer Drug Screen. Data for the CLN2oe strain (AID 163);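 further: 0% = growth of vehicle-only control cultures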; details: S. cerevisiae CLN2oe strain, active compounds read high
Summary of the method: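 Compound-treated yeast; growth vs vehicle ctrl = % inhibition. Genetically altered strain (cell-cycle control).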

[9] = NCI Yeast Anticancer Drug Screen. Data for the cln2 rad14 strain (AID 165);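 further: 0% = growth equal to vehicle treated cultures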; details: S. cerevisiae cln2 rad14 strain, active compounds read high
Summary of the method: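 Growth inhibition, relative to vehicle-treated controls, is the read-out. The test organism is a yeast strain with defined genetic alterations, cln2 rad14.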

[10] = NCI Yeast Anticancer Drug Screen. Data for the bub3 strain (AID 167); details: S. cerevisiae bub3 mutant strain, active compounds read high
Summary of the method: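 Part of a panel of yeast mutants defective in DNA damage repair or cell cycle regulation. Each strain is grown with compound, and inhibition is calculated relative to solvent-treated cultures.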

[11] = NCI Yeast Anticancer Drug Screen. Data for the wt2 strain (AID 169);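 further: 0% = growth of vehicle-treated yeast cultures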; details: S. cerevisiae wt2 strain growth inhibition, active compounds read high
Summary of the method: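 Compound exposure of yeast; growth compared with vehicle controls; inhibition reported.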

[12] = NCI Yeast Anticancer Drug Screen. Data for the mlh1 strain (AID 171);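 further: 0% = growth of vehicle-treated control cultures of the same strain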; details: S. cerevisiae mlh1 strain growth inhibition, active compounds read high
Summary of the method: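 Compounds are applied to a genetically altered yeast strain, and its growth is compared with that of vehicle-treated cultures to give percent inhibition.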

[13] = NCI Yeast Anticancer Drug Screen. Data for the sgs1 strain (AID 173);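 further: 0% = growth of vehicle-only control cultures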; details: S. cerevisiae sgs1 mutant, active compounds read high
Summary of the method: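 Compounds applied to genetically altered yeast; growth compared with vehicle-treated cultures to give % inhibition.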

[14] = NCI Yeast Anticancer Drug Screen. Data for the mlh1 rad18 strain (AID 175); details: S. cerevisiae mlh1 rad18 strain growth inhibition, active compounds read high
Summary of the method: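 Cells of a genetically altered yeast strain, deficient in DNA damage repair, were treated with compound. Their growth was then compared with that of vehicle-treated cultures to give inhibition.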

[15] = NCI Yeast Anticancer Drug Screen. Data for the rad18 strain (AID 177); details: S. cerevisiae rad18 mutant growth inhibition, active compounds read high
Summary of the method: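 Compounds are applied to a repair-deficient yeast strain, and growth is compared with that of vehicle-treated cultures to give percent inhibition.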

[16] = at 5.0 µM (retest, dose inferred, filed as 0.5)
[17] = at 50.0 µM (retest, dose inferred, filed as 5.0)

Measured: growth inhibition

O=C1c2ccc3ccccc3c2CCC1N1CCCCC1 (stereo not drawn)
active: [1]; at 33.0 µM 81% | [1]; at 100.0 µM 98% | [2]; at 100.0 µM 97% | [3]; at 11.0 µM 77% | [3]; at 33.0 µM 85% | [3]; at 100.0 µM 98% | [4]; at 33.0 µM 76% | [4]; at 100.0 µM 98% | [5]; at 33.0 µM 73% | [5]; [17] 97% | [5]; at 50.0 µM 98.9% | [5]; at 100.0 µM 98% | [6]; [17] 99% | [6]; at 50.0 µM 98.8% | [6]; at 100.0 µM 95% | [7]; [17] 98% | [7]; at 50.0 µM 99.2% | [8]; at 100.0 µM 98% | [9]; [17] 97% | [9]; at 50.0 µM 78.3% | [10]; at 33.0 µM 76% | [10]; [17] 99% | [10]; at 50.0 µM 99.3% | [10]; at 100.0 µM 97% | [11]; at 33.0 µM 79% | [11]; at 100.0 µM 97% | [12]; at 33.0 µM 81% | [12]; at 100.0 µM 98% | [13]; at 33.0 µM 92% | [13]; at 100.0 µM 98% | [14]; [17] 99% | [14]; at 50.0 µM 97% | [15]; at 100.0 µM 97%
inactive: [1]; at 1.2 µM 4% | [1]; at 3.7 µM 16% | [1]; at 11.0 µM 41% | [2]; at 1.2 µM 3% | [2]; at 3.7 µM 11% | [2]; at 11.0 µM 9% | [2]; at 33.0 µM 27% | [3]; at 1.2 µM 32% | [3]; at 3.7 µM 53% | [4]; at 1.2 µM 3% | [4]; at 3.7 µM 10% | [4]; at 11.0 µM 21% | [5]; at 1.2 µM 2% | [5]; at 3.7 µM 8% | [5]; [16] 9% | [5]; at 11.0 µM 16% | [6]; at 1.2 µM 0% | [6]; at 3.7 µM 11% | [6]; [16] 10% | [6]; at 11.0 µM 17% | [6]; at 33.0 µM 62% | [7]; [16] 19% | [8]; at 1.2 µM 5% | [8]; at 3.7 µM 5% | [8]; at 11.0 µM 22% | [8]; at 33.0 µM 61% | [9]; [16] 7% | [10]; at 1.2 µM -7% | [10]; at 3.7 µM -6% | [10]; [16] 10% | [10]; at 11.0 µM 8% | [11]; at 1.2 µM 5% | [11]; at 3.7 µM 14% | [11]; at 11.0 µM 33% | [12]; at 1.2 µM -1% | [12]; at 3.7 µM 7% | [12]; at 11.0 µM 22% | [13]; at 1.2 µM 4% | [13]; at 3.7 µM 12% | [13]; at 11.0 µM 41% | [14]; [16] 31% | [15]; at 1.2 µM 6% | [15]; at 3.7 µM 13% | [15]; at 11.0 µM 26% | [15]; at 33.0 µM 65%
